Key:
Assay in all cases: DAPPL (digital affinity profiling via proximity ligation, sequencing); 10 mM Tris-HCl pH 7.5, 50 mM NaCl, 1 mM DTT, 4% glycerol, room temperature, 30 min; GST-TFs on glutathione beads, 16-mer random dsDNA library, 0.1% formaldehyde crosslink after washing; high values mean tight binding
Details in all cases: protein: recombinant; tags: N-terminal GST; dsDNA, one strand shown
ERF = biological target: T1, ERF (Homo sapiens, UniProt P50548 1-548)
T1 sequence: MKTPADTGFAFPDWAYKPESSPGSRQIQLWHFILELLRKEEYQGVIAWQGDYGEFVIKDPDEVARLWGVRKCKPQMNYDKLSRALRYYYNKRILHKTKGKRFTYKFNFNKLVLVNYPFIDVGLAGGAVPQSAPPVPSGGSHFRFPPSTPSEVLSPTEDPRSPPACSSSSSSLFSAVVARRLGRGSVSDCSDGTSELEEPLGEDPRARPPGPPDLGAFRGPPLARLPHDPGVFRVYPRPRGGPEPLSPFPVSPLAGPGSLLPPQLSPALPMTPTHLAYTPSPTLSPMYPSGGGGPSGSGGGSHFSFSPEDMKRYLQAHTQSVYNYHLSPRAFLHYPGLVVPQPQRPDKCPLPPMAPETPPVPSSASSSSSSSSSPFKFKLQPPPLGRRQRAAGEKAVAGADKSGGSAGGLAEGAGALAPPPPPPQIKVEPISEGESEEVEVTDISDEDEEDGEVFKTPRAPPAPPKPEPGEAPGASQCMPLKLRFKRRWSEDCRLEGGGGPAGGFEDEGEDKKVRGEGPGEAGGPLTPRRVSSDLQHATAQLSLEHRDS
How it was run: (§1)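 The binding signal reported is, for every hexamer, its read frequency for a factor over its read frequency for the tag-only sample. Reads came from pools of yeast-expressed, GST-fused human transcription factors on glutathione beads, barcoded with DNA and mixed with that sample, which were incubated with 200 nmole of a random double-stranded 16-mer DNA library in Tris/NaCl/DTT/glycerol buffer at room temperature for 30 min. After washing, the pools were crosslinked with 0.1% formaldehyde, proximity-ligated with BsaI/T4 ligase for 1 h at 37 °C, PCR-amplified and sequenced on an Illumina NextSeq500.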

ETV3L = biological target: T2, ETV3L (Homo sapiens, UniProt Q6ZN32 1-361)
T2 sequence: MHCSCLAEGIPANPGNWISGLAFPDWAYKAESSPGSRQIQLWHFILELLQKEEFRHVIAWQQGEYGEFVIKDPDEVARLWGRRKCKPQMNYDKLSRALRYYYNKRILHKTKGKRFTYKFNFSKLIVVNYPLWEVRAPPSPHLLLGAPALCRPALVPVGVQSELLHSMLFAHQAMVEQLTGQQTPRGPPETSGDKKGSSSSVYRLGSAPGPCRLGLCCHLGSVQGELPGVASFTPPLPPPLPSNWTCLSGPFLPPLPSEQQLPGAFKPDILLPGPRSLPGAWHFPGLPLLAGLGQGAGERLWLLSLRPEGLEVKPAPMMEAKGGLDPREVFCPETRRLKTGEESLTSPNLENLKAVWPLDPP
How it was run: as §1

ETS2 = biological target: T3, ETS2 (Homo sapiens, UniProt P15036 1-469)
T3 sequence: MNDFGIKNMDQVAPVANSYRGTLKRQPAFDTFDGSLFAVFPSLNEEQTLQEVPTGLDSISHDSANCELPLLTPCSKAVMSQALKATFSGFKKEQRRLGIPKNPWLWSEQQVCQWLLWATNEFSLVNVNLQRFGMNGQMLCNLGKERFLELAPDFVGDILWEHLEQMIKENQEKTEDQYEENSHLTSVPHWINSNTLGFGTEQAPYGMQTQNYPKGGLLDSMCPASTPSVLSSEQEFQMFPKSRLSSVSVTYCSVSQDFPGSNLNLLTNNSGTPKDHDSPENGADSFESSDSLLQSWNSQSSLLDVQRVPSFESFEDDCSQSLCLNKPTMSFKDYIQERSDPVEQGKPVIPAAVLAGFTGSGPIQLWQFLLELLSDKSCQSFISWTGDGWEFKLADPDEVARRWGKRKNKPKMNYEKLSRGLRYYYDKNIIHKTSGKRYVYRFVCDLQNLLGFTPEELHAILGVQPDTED
How it was run: as §1

SPDEF = biological target: T4, SPDEF (Homo sapiens, UniProt O95238 1-335)
T4 sequence: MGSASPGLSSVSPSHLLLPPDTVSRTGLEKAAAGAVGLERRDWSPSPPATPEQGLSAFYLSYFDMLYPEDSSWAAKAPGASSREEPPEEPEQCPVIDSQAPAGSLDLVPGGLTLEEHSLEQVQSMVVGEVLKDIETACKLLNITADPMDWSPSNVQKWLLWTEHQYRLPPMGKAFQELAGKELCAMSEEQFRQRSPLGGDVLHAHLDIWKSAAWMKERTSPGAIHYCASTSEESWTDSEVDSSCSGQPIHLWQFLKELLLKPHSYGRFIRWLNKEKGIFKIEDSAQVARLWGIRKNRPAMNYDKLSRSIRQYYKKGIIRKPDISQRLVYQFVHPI
How it was run: as §1

ETV7 = biological target: T5, ETV7 (Homo sapiens, UniProt Q9Y603 1-341)
T5 sequence: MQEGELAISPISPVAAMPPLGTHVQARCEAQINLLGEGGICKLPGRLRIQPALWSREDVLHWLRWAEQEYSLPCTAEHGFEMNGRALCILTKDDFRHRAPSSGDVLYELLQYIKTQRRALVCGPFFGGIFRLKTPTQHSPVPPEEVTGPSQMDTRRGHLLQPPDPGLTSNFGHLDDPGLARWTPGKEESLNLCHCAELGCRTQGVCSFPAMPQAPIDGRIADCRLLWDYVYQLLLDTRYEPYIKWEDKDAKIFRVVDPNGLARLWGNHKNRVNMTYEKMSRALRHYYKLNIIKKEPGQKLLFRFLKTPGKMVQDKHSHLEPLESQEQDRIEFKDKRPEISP
How it was run: as §1

ELF5 = biological target: T6, ELF5 (Homo sapiens, UniProt Q9UKW6-2 1-255)
T6 sequence: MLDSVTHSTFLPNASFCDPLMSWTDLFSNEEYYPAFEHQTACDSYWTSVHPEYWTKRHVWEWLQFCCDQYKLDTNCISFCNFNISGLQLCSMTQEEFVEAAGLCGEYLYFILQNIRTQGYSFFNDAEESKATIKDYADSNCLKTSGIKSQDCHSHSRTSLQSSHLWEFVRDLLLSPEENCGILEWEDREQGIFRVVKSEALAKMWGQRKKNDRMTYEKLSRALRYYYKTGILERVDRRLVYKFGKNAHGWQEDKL
How it was run: as §1

ETV3 = biological target: T7, ETV3 (Homo sapiens, UniProt P41162-2 1-143)
T7 sequence: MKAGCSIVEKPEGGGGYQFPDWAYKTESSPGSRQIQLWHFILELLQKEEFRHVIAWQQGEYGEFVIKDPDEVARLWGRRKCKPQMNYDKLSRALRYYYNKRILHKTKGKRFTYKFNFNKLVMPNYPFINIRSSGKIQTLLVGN
How it was run: as §1

ETV6 = ETV6 (Homo sapiens, UniProt P41212 1-452)
Chain of ETV6 (P41212 whole entry): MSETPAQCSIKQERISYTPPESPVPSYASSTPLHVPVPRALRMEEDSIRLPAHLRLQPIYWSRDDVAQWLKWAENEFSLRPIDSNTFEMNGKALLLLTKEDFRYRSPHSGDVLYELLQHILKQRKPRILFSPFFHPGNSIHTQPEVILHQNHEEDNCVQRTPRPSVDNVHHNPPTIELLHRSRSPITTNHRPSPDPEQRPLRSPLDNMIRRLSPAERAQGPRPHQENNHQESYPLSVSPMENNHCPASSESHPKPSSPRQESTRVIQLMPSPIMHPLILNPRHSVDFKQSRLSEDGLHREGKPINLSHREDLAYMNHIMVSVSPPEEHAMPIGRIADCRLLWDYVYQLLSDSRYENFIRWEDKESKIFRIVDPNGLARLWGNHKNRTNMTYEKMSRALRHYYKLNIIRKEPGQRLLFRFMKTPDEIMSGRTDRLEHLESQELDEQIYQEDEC
How it was run: as §1

In the case of TACCTG, the binding signal (ERF) is reported as 1.22 fold enrichment (6-mer frequency, TF over GST control), the binding signal (ETV3L) is reported as 1.09 fold enrichment (6-mer frequency, TF over GST control) and the binding signal (ETS2) is reported as 1.15 fold enrichment (6-mer frequency, TF over GST control). For the same sequence, the binding signal (SPDEF) was 1.11 fold enrichment (6-mer frequency, TF over GST control), the binding signal (ETV7) was 1.24 fold enrichment (6-mer frequency, TF over GST control) and the binding signal (ELF5) was 1.21 fold enrichment (6-mer frequency, TF over GST control). The binding signal (ETV3) was 1.19 fold enrichment (6-mer frequency, TF over GST control) and the binding signal (ETV6) was 1.2 fold enrichment (6-mer frequency, TF over GST control).

For ACTCGA, the binding signal (ERF) was 1.33 fold enrichment (6-mer frequency, TF over GST control), the binding signal (ETV3L) was 1.3 fold enrichment (6-mer frequency, TF over GST control) and the binding signal (ETS2) was 1.33 fold enrichment (6-mer frequency, TF over GST control). For the same sequence, the binding signal (SPDEF) was 1.29 fold enrichment (6-mer frequency, TF over GST control), the binding signal (ETV7) was 1.28 fold enrichment (6-mer frequency, TF over GST control) and the binding signal (ELF5) was 1.22 fold enrichment (6-mer frequency, TF over GST control). For the same sequence, the binding signal (ETV3) was 1.27 fold enrichment (6-mer frequency, TF over GST control) and the binding signal (ETV6) was 1.27 fold enrichment (6-mer frequency, TF over GST control).

For TGGCAG, the binding signal (ERF) was 1.11 fold enrichment (6-mer frequency, TF over GST control), the binding signal (ETV3L) was 1.12 fold enrichment (6-mer frequency, TF over GST control) and the binding signal (ETS2) was 1.05 fold enrichment (6-mer frequency, TF over GST control). The binding signal (SPDEF) was 1.05 fold enrichment (6-mer frequency, TF over GST control), the binding signal (ETV7) was 1.04 fold enrichment (6-mer frequency, TF over GST control) and the binding signal (ELF5) was 1.09 fold enrichment (6-mer frequency, TF over GST control). For the same sequence, the binding signal (ETV3) was 1.16 fold enrichment (6-mer frequency, TF over GST control) and the binding signal (ETV6) was 1.09 fold enrichment (6-mer frequency, TF over GST control).

In the case of GATTTC, the binding signal (ERF) is reported as 1.57 fold enrichment (6-mer frequency, TF over GST control), the binding signal (ETV3L) is reported as 1.73 fold enrichment (6-mer frequency, TF over GST control) and the binding signal (ETS2) is reported as 1.79 fold enrichment (6-mer frequency, TF over GST control). For the same sequence, the binding signal (SPDEF) was 1.66 fold enrichment (6-mer frequency, TF over GST control), the binding signal (ETV7) was 1.56 fold enrichment (6-mer frequency, TF over GST control) and the binding signal (ELF5) was 2.07 fold enrichment (6-mer frequency, TF over GST control). For the same sequence, the binding signal (ETV3) was 1.71 fold enrichment (6-mer frequency, TF over GST control) and the binding signal (ETV6) was 1.8 fold enrichment (6-mer frequency, TF over GST control).

With TCTATA the binding signal (ERF) was 1.15 fold enrichment (6-mer frequency, TF over GST control), the binding signal (ETV3L) was 1.09 fold enrichment (6-mer frequency, TF over GST control) and the binding signal (ETS2) was 1.2 fold enrichment (6-mer frequency, TF over GST control). For the same sequence, the binding signal (SPDEF) was 1.15 fold enrichment (6-mer frequency, TF over GST control), the binding signal (ETV7) was 1.1 fold enrichment (6-mer frequency, TF over GST control) and the binding signal (ELF5) was 1.08 fold enrichment (6-mer frequency, TF over GST control). For the same sequence, the binding signal (ETV3) was 1.06 fold enrichment (6-mer frequency, TF over GST control) and the binding signal (ETV6) was 1.07 fold enrichment (6-mer frequency, TF over GST control).

For TGTTTA, the binding signal (ERF) was 1.22 fold enrichment (6-mer frequency, TF over GST control), the binding signal (ETV3L) was 1.2 fold enrichment (6-mer frequency, TF over GST control) and the binding signal (ETS2) was 1.13 fold enrichment (6-mer frequency, TF over GST control). For the same sequence, the binding signal (SPDEF) was 1.17 fold enrichment (6-mer frequency, TF over GST control), the binding signal (ETV7) was 1.3 fold enrichment (6-mer frequency, TF over GST control) and the binding signal (ELF5) was 1.19 fold enrichment (6-mer frequency, TF over GST control). The binding signal (ETV3) was 1.12 fold enrichment (6-mer frequency, TF over GST control) and the binding signal (ETV6) was 1.19 fold enrichment (6-mer frequency, TF over GST control).

In the case of TACAGG, the binding signal (ERF) is reported as 1.1 fold enrichment (6-mer frequency, TF over GST control), the binding signal (ETV3L) is reported as 1.27 fold enrichment (6-mer frequency, TF over GST control) and the binding signal (ETS2) is reported as 1.08 fold enrichment (6-mer frequency, TF over GST control). For the same sequence, the binding signal (SPDEF) was 1.39 fold enrichment (6-mer frequency, TF over GST control), the binding signal (ETV7) was 1.12 fold enrichment (6-mer frequency, TF over GST control) and the binding signal (ELF5) was 1.22 fold enrichment (6-mer frequency, TF over GST control). For the same sequence, the binding signal (ETV3) was 1.18 fold enrichment (6-mer frequency, TF over GST control) and the binding signal (ETV6) was 1.19 fold enrichment (6-mer frequency, TF over GST control).

For ATGGGC, the binding signal (ERF) was 1.17 fold enrichment (6-mer frequency, TF over GST control), the binding signal (ETV3L) was 1.3 fold enrichment (6-mer frequency, TF over GST control) and the binding signal (ETS2) was 1.28 fold enrichment (6-mer frequency, TF over GST control). For the same sequence, the binding signal (SPDEF) was 1.24 fold enrichment (6-mer frequency, TF over GST control), the binding signal (ETV7) was 1.22 fold enrichment (6-mer frequency, TF over GST control) and the binding signal (ELF5) was 1.26 fold enrichment (6-mer frequency, TF over GST control). The binding signal (ETV3) was 1.23 fold enrichment (6-mer frequency, TF over GST control) and the binding signal (ETV6) was 1.33 fold enrichment (6-mer frequency, TF over GST control).

In the case of CCTCTT, the binding signal (ERF) is reported as 1.59 fold enrichment (6-mer frequency, TF over GST control), the binding signal (ETV3L) is reported as 1.71 fold enrichment (6-mer frequency, TF over GST control) and the binding signal (ETS2) is reported as 1.56 fold enrichment (6-mer frequency, TF over GST control). The binding signal (SPDEF) was 1.57 fold enrichment (6-mer frequency, TF over GST control), the binding signal (ETV7) was 1.51 fold enrichment (6-mer frequency, TF over GST control) and the binding signal (ELF5) was 1.75 fold enrichment (6-mer frequency, TF over GST control). The binding signal (ETV3) was 1.67 fold enrichment (6-mer frequency, TF over GST control) and the binding signal (ETV6) was 1.68 fold enrichment (6-mer frequency, TF over GST control).

Source: PMC7862700, “An all-to-all approach to the identification of sequence-specific readers for epigenetic DNA modifications on cytosine”
